Consider four compounds from PubChem BioAssay.

Test [1] is described as follows: compound effects on lung adenocarcinoma cell viability – A549, calcein-AM fluorescence, 48 h, basal, profiling panel (AID 1162). Also: test concentration not given here. The conditions noted are these: higher = more signal.
Test [2] in a line: compound effects on differentiated 3T3-L1 adipocyte viability – cell-based, 3T3-L1 adipocytes, calcein-AM fluorescence, 48 h, basal, profiling panel (AID 1163). Also: test concentration not given here. The conditions noted are these: 3T3-L1 adipocytes viability, higher = more signal.
The nature of test [3]: compound effects on hepatocellular carcinoma cell viability – HepG2, calcein-AM fluorescence, 48 h, basal, profiling panel (AID 1164). Also: test concentration not given here. The note with it: higher = more signal.
The nature of test [4]: compound effects on multiple myeloma cell viability – MM1S, calcein-AM fluorescence, 48 h, basal, profiling panel (AID 1165). Also: test concentration not given here. The conditions noted are these: higher = more signal.
The nature of test [5]: calcein-AM signal in unstimulated myeloma cells – cell-based, calcein-AM fluorescence, 48 h, PK04 Diversity Set, profiling panel (AID 1166).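 Also: cells grown under basal conditions without added stimulus; test concentration not given here.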 The note with it: RPMI8226 myeloma viability, higher = more signal.
Test [6] can be described thus: JC-1 mitochondrial signal, unstimulated HepG2 cells – cell-based, JC-1 fluorescence, 24 h, 100 nL compound, profiling panel (AID 1167). Also: test concentration not given here. The note with it: HepG2 mitochondrial potential, higher = more signal.
The nature of test [7]: JC-1 mitochondrial signal, unstimulated adipocytes – cell-based, JC-1 fluorescence, 3T3-L1 adipocytes, 24 h, 100 nL compound, profiling panel (AID 1168). Also: test concentration not given here. The note with it: JC-1 mitochondrial fluorescence, higher = more signal, called active from +8 up or from −8 down.
Test [8] in a line: JC-1 mitochondrial signal, unstimulated myeloma cells – cell-based, JC-1 fluorescence, RPMI8226, 24 h, 100 nL compound, profiling panel (AID 1169). Also: test concentration not given here. The conditions noted are these: JC-1 mitochondrial potential fluorescence, higher = more signal.
Test [9] is described as follows: JC-1 mitochondrial signal, unstimulated MM1S myeloma – cell-based, JC-1 fluorescence, 24 h, 100 nL compound, profiling panel (AID 1170). Also: test concentration not given here. The conditions noted are these: MM1S mitochondrial potential, higher = more signal.
Test [10] in a line: resazurin metabolic signal in A549 cells – cell-based, resazurin fluorescence, 24 h, PK04 Diversity Set, profiling panel (AID 1171). Also: test concentration not given here. The note with it: A549 viability, higher = more signal, called active from +8 up or from −8 down. On the technique in general: Resazurin is reduced to fluorescent resorufin, in cell work by metabolically active cells.
A short description of test [11]: resazurin metabolic signal in HepG2 cells – cell-based, resazurin fluorescence, 24 h, PK04 Diversity Set, profiling panel (AID 1172). Also: test concentration not given here. The conditions noted are these: HepG2 viability, higher = more signal.
The nature of test [12]: budding yeast growth changes without added modifier – OD600, strain BY4716, 24 h, basal condition, primary screen (AID 1173). The conditions noted are these: S. cerevisiae BY4716 growth, OD600, 24 h; higher = more signal, called active from +8 up or from −8 down.
A short description of test [13]: viability profiling in MM1S myeloma cells – cell-based, resazurin fluorescence, basal, 24 h, PK04 Diversity Set, profiling panel (AID 1174). Also: test concentration not given here. The note with it: higher = more signal, called active from +8 up or from −8 down.
For test [14], the target named is Dihydroorotate dehydrogenase (quinone), mitochondrial (Plasmodium falciparum (isolate 3D7)) (UniProt Q08210). Nature of the test: inhibition of P. falciparum DHODH – biochemical, C-terminal His tag, absorbance 600 nm, primary screen (AID 1175).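 Also: recombinant parasite enzyme with a five histidine tag at its C terminus; test concentration not given here.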 The note with it: PfDHODH enzyme, DCIP absorbance 600 nm; higher = more signal, called active from +8 up or from −8 down.
Dihydroorotate dehydrogenase (quinone), mitochondrial (Plasmodium falciparum (isolate 3D7)), sequence (Q08210 whole entry, looked up): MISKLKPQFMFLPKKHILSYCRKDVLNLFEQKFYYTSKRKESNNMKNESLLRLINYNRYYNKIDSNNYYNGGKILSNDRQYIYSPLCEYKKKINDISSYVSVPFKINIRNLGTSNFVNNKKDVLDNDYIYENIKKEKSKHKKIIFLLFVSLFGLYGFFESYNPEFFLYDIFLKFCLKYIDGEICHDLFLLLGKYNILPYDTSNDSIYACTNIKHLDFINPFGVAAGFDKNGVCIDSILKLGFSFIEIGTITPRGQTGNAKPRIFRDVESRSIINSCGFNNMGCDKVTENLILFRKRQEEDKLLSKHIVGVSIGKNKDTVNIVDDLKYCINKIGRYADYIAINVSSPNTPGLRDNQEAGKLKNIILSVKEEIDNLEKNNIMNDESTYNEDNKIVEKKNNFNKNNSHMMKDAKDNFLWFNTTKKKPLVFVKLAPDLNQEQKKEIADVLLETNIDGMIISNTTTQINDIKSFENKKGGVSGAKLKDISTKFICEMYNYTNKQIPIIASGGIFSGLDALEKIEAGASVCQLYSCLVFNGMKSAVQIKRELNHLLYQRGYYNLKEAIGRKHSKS

Test [15] in a line: inhibition of PAO1 biofilm formation – strain PAO1, LB-PBS medium, absorbance 600 nm, primary screen (AID 1176). Also: test concentration not given here. The conditions noted are these: P. aeruginosa PAO1 growth/biofilm, A600, 12 h; higher = more signal.
Test [16] in a line: growth modulation of vineyard yeast isolate – strain RM11-1a, OD600, basal, 24 h, primary screen (AID 1177).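 Also: cultures grown under basal conditions with no added stressor; test concentration not given here.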 The note with it: S. cerevisiae RM11-1a growth, OD600, 24 h; higher = more signal, called active from +8 up or from −8 down.
Test [17] is described as follows: growth of efflux-deficient E. coli DRC39 – strain DRC39, OD650, 24 h, E. coli filamentation inducers, primary screen (AID 1178).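 Also: growth measured as culture turbidity by optical density at 650 nm; test concentration not given here.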 The note with it: E. coli DRC39 acrAB, higher = more signal, called active from +8 up or from −8 down.
The nature of test [18]: growth of efflux-deficient E. coli DRC39 – strain DRC39, OD650, 48 h, E. coli filamentation inducers, primary screen (AID 1179).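 Also: screen aims at cell division blockers that make cells filament.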 The conditions noted are these: E. coli DRC39 delta-acrAB growth, higher = more signal, called active from +8 up or from −8 down.
Test [19] is described as follows: viability profiling in RPMI8226 myeloma cells – cell-based, resazurin fluorescence, basal, 24 h, PK04 Diversity Set, profiling panel (AID 1180).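 Also: RPMI8826 multiple myeloma cell line at 5000 cells per well; test concentration not given here.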 The conditions noted are these: higher = more signal.
Test [20] has as its target E3 ubiquitin-protein ligase XIAP (Homo sapiens) (UniProt P98170). Nature of the test: small molecules binding XIAP protein – biophysical, small-molecule microarray, fluorescence 635 nm, primary screen (AID 1181).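 Also: score merges 667 nm emission and signal to noise over triplicate slides.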 The conditions noted are these: higher = more signal.

SMILES strings stand for the structures. Active and inactive are the calls of the source. Unless noted, no rule for the calls is given here.

E3 ubiquitin-protein ligase XIAP (Homo sapiens), sequence (P98170 whole entry, looked up): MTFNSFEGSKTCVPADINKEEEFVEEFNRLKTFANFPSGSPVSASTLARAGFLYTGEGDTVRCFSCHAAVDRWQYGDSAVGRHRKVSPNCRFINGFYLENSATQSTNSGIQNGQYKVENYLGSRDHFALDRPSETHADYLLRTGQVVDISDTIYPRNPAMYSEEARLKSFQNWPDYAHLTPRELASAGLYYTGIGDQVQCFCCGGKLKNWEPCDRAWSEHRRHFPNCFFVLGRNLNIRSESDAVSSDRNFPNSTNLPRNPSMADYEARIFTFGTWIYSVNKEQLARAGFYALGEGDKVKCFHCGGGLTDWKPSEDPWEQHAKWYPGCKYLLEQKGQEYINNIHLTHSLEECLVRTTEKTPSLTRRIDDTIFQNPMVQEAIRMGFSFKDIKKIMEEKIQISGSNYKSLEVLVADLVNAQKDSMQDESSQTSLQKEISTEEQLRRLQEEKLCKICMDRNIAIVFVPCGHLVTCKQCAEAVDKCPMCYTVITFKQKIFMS

`CC(c1ccccc1)C(O)C1C=CC2C(=O)NC(=O)C2N1Nc1ccccn1` (stereo not given): the z-score in test [1] is 0.405; in test [2], -0.309; in test [3] it was 0.925; in [4] it was -0.275; in test [5], 0.291; in [6] it was 0.0592. The z-score was -0.739 (inactive) in test [7]; 0.568 in test [8]; -0.533 in test [9]; -0.81 (inactive) in [10]; -0.987 in test [11]; 1.34 (inactive) in test [12]. In addition, the z-score in test [13] is -0.757 (inactive); in test [15] it was 1.33 (inactive); in test [16] it was 1.27 (inactive); in test [17], 0.15 (inactive); in test [18] it was 0.226 (inactive); in test [19], -0.806. Further, the composite z-score in [14] is 0.865 (inactive); in test [20], 0.0049.

As for `COc1cc(C(O)C2C=CC3C(=O)N(c4ccccc4)C(=O)C3N2Nc2ccc(C#N)cc2)cc(OC)c1OC` (stereo not given), the z-score was -1.26 in test [1]; 0.0434 in test [2]; -0.272 in test [3]; 0.0375 in test [4]; -0.269 in [5]; -1.36 in [6]. Moreover, the z-score in test [7] was -1.51 (inactive); in test [8], 0.433; in [9] it was -0.314; in test [10], -0.404 (inactive); in [11], -1.28; in test [12], -2.44 (inactive). The z-score is -1.62 (inactive) in [13]; 1.36 (inactive) in [15]; -0.343 (inactive) in test [16]; -0.914 (inactive) in test [17]; -0.386 (inactive) in [18]; -0.919 in [19]. For the same compound, the composite z-score is 0.198 (inactive) in test [14] and 0.0819 in [20].

For the compound `CCCCC(O)C1C=CC2C(=O)N(C3CCCCC3)C(=O)C2N1Nc1ccc(OC)cc1` (stereo not given), the z-score was -0.875 in test [1]; 0.325 in [2]; -0.572 in test [3]; 0.0802 in test [4]; -1.22 in test [5]; -0.307 in [6]. Also, the z-score was -0.109 (inactive) in test [7]; -0.111 in test [8]; 0.024 in [9]; 0.112 (inactive) in [10]; -0.414 in test [11]; -2.57 (inactive) in [12]. For the same compound, the z-score in [13] was -0.496 (inactive); in test [15] it was 0.89 (inactive); in test [16] it was 0.669 (inactive); in [17] it was -1.01 (inactive); in test [18], -0.584 (inactive); in test [19], -0.369. Besides, the composite z-score was 1.12 (inactive) in [14] and 0.0617 in test [20].

`O=C1OCC=C[C@H]2OC34C=CCN(c5ccc6ccccc6c5)C(=O)[C@H]3N(CCCO)C(=O)[C@@H]4[C@@H]12` (stereo not given in full): the z-score in test [1] was 0.501; in test [2], 1.79; in [3], 0.0068; in [4], -0.608; in test [5], -0.691; in test [6], -0.448. The z-score in test [7] was -0.517 (inactive); in test [8], 0.0183; in test [9] it was -0.46; in test [10] it was -1.09 (inactive); in test [11] it was -0.364; in [12], -0.82 (inactive). Moreover, the z-score in [13] was -0.712 (inactive); in test [15], -0.385 (inactive); in test [16] it was -0.13 (inactive); in [17] it was -0.265 (inactive); in test [18], -0.641 (inactive); in test [19], -2.41. The composite z-score in test [14] is -0.959 (inactive); in [20] it was -0.181.
